Active and inactive are the calls of the source. How the source made its calls: active means hit-call score of the fitted dose curve at least 0.9, where 1 is the maximum; inactive means score below 0.9.
Columns and labels:
[1] = ATG_CRE_CIS: Attagene CIS-FACTORIAL HepG2 Assay for human cAMP Responsive Element (CRE) binding protein 3 (AID 2282926); settings: HepG2 CRE cis-reporter, Attagene multiplexed mRNA; actives raise or lower the signal
Summary of the method: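 Human liver HepG2, transient MRTU transfection, 24 h compound exposure. Total RNA → oligo(dT) RT → PCR → 6-FAM primer extension → HpaI cut → CE. Activity called both directions vs DMSO.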

[2] = molecular target: CCAAT/enhancer-binding protein beta (Homo sapiens) (UniProt P17676); assay: ATG_C_EBP_CIS: Attagene CIS-FACTORIAL HepG2 Assay for human CCAAT/Enhancer Binding Protein (C/EBP) beta (AID 2282927); settings: HepG2 Attagene cis-factorial transcription factor reporter; actives raise or lower the signal
Sequence of CCAAT/enhancer-binding protein beta (Homo sapiens) (P17676 whole entry, looked up, the tested form may be a part): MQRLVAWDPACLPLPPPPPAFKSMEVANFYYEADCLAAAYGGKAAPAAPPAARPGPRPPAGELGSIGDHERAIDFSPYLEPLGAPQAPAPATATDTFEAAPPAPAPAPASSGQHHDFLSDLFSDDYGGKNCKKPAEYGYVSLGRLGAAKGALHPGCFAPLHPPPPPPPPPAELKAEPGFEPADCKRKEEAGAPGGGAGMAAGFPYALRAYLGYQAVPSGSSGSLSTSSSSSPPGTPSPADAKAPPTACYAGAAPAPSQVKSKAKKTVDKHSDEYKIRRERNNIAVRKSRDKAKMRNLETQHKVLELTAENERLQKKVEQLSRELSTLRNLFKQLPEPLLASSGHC
Summary of the method: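 Chemical-treated HepG2 cells (24 h) bearing cis-regulated reporter constructs were processed for total RNA, then reverse transcription, PCR amplification, fluorescent primer extension and fragment analysis; gain- and loss-of-signal were fitted against DMSO.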

[3] = ATG_CMV_CIS: Attagene CIS-FACTORIAL HepG2 Assay for human CMV (Internal Marker) (AID 2282928); settings: HepG2 CMV promoter reporter, transcription factor profiling; actives raise or lower the signal;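 further: endpoint acts as a background internal control marker rather than a target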
Summary of the method: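 HepG2 cells transiently transfected with multiple cis-regulated reporter units; 24 h compound exposure. Reporter mRNA quantified by RT-PCR, 6-FAM primer-extension labeling, HpaI digestion and capillary electrophoresis; bidirectional fitting against DMSO baseline.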

[4] = ATG_DR4_LXR_CIS: Attagene CIS-FACTORIAL HepG2 Assay for human Liver X Receptor (LXR), DR4 submotif (AID 2282929); settings: HepG2 Attagene DR4 cis-reporter, mRNA transcription; actives raise or lower the signal
Summary of the method: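 Measures endogenous transcription factor activity via a DR4-driven reporter transcript in human HepG2 cells. Compounds incubated 24 h; mRNA quantified by RT-PCR and capillary electrophoresis, analysed as gain or loss of signal versus DMSO.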

[5] = molecular target: Aryl hydrocarbon receptor (Homo sapiens) (UniProt P35869); assay: ATG_Ahr_CIS: Attagene CIS-FACTORIAL HepG2 Assay for human Aryl Hydrocarbon Receptor (Ahr) (AID 2282930); settings: HepG2 AhR cis-factorial reporter transcription; actives raise or lower the signal
Sequence of Aryl hydrocarbon receptor (Homo sapiens) (P35869 whole entry, looked up): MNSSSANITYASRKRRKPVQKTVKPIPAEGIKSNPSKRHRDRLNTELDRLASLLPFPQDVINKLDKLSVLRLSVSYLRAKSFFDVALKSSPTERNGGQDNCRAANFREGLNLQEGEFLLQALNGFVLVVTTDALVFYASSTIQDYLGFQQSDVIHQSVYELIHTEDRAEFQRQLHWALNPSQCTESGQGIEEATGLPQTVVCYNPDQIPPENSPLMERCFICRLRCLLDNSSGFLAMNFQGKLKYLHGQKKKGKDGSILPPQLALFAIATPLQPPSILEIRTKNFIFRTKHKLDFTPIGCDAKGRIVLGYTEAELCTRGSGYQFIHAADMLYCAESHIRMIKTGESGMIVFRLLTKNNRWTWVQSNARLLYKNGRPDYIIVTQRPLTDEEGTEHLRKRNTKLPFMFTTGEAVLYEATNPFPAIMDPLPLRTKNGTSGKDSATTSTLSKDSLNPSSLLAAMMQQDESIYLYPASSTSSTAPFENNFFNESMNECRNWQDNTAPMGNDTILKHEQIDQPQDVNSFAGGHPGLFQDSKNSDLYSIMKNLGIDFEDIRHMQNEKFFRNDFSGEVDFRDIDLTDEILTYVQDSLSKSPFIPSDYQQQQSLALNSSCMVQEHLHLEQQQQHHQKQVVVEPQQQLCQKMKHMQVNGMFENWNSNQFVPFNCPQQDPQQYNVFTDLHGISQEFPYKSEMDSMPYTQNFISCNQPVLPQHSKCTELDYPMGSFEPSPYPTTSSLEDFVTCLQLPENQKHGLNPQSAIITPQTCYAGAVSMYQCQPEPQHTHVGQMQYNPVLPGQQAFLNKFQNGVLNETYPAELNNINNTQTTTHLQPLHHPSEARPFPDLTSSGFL
Summary of the method: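 Following 24 h of chemical dosing, transfected HepG2 liver cells with cis-driven reporter units were lysed for RNA; reporter mRNA was quantified via RT-PCR and capillary electrophoresis, and responses fitted bidirectionally from DMSO.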

[6] = ATG_AP_1_CIS: Attagene CIS-FACTORIAL HepG2 Assay for human Activator Protein 1 (AP-1) (AID 2282931); settings: HepG2 Attagene cis-factorial AP-1 reporter mRNA; actives raise or lower the signal
Summary of the method: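 Bidirectional concentration-response fitting against DMSO controls. Underlying signal: reporter mRNA from cis-promoter constructs in transiently transfected HepG2, measured after 24 h by RT-PCR and capillary electrophoresis.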

[7] = ATG_AP_2_CIS: Attagene CIS-FACTORIAL HepG2 Assay for human Activator Protein 2 (AP-2) (AID 2282932); settings: HepG2 AP-2 cis-reporter, Attagene transcription factor profiling; actives raise or lower the signal
Summary of the method: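 Bidirectional curve fitting against DMSO was applied to reporter mRNA signals from HepG2 cells 24 h after dosing. Cis-promoter reporter units, transiently transfected, were read by RT-PCR plus capillary electrophoresis.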

[8] = ATG_BRE_CIS: Attagene CIS-FACTORIAL HepG2 Assay for human Bone Morphogenetic Protein (BMP) Response Element (BRE) (AID 2282933); settings: HepG2 BMP response element reporter, Attagene transcription factor profiling; actives raise or lower the signal
Summary of the method: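 HepG2 cells transiently transfected with CIS reporter units (endogenous TF activity, BMP response element), dosed 24 h. Reporter mRNA quantified by RT-PCR, fluorescent labelling and capillary electrophoresis; bidirectional fit vs DMSO baseline.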

[9] = molecular target: Retinoic acid receptor alpha (Homo sapiens) (UniProt P10276); assay: ATG_DR5_RAR_CIS: Attagene CIS-FACTORIAL HepG2 Assay for human Retinoic Acid Receptor Alpha (RARE), DR5 submotif (AID 2282934); settings: HepG2 Attagene cis-factorial RARE DR5 reporter, mRNA; actives raise or lower the signal
Sequence of Retinoic acid receptor alpha (Homo sapiens) (P10276 whole entry, looked up): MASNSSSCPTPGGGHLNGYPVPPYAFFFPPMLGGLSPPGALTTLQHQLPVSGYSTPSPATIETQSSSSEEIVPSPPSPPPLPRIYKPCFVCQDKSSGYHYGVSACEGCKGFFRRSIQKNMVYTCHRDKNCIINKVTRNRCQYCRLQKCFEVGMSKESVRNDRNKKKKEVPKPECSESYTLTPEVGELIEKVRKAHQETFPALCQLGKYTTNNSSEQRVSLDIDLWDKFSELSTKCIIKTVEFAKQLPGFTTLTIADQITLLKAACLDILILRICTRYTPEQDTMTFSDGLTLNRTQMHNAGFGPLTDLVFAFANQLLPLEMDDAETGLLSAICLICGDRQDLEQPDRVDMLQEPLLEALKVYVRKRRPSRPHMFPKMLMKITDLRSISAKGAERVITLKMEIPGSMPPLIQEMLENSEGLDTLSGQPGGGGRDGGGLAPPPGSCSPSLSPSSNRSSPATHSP
Summary of the method: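 Transfected HepG2 reporter cells are exposed to chemicals for 24 h. Then RNA is extracted and the DR5 element reporter transcript is measured by RT-PCR and capillary electrophoresis, with bidirectional curve fitting relative to DMSO.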

[10] = molecular target: Transcription factor E2F1 (Homo sapiens) (UniProt Q01094); assay: ATG_E2F_CIS: Attagene CIS-FACTORIAL HepG2 Assay for human E2F Transcription Factor 1 (AID 2282935); settings: HepG2 Attagene cis-reporter, E2F reporter RNA transcripts; actives raise or lower the signal
Sequence of Transcription factor E2F1 (Homo sapiens) (Q01094 whole entry, looked up): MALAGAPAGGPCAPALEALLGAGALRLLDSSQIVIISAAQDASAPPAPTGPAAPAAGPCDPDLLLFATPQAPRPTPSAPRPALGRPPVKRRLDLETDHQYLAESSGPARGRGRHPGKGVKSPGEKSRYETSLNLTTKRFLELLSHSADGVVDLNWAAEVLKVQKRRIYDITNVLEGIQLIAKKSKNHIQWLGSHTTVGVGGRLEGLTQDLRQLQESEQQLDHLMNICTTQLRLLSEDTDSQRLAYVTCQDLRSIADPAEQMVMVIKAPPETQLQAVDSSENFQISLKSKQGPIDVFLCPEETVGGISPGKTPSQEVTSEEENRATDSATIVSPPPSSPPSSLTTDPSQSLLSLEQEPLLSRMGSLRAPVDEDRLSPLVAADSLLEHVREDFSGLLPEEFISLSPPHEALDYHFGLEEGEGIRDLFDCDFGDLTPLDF
Summary of the method: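 Multiplexed cis-reporter assay: HepG2, transient transfection, 24 h dosing, mRNA quantitation by labeled RT-PCR and CE.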

[11] = ATG_E_Box_CIS: Attagene CIS-FACTORIAL HepG2 Assay for human Enhancer Box (E-box) (AID 2282936); settings: HepG2 E-box cis-reporter transcription, actives raise or lower the signal
Summary of the method: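 Multiplexed CIS reporter system in transiently transfected HepG2 cells measures native transcription factor activity. Reporter RNA after 24 h exposure is profiled by RT-PCR-capillary electrophoresis.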

[12] = ATG_M_61_CIS: Attagene CIS-FACTORIAL HepG2 Assay for M61 Transcription Factor (Internal Marker) (AID 2282937); settings: HepG2 Attagene CIS-FACTORIAL M61 internal marker reporter; actives raise or lower the signal
Summary of the method: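 Fluorescence from labelled cDNA fragments, separated by capillary electrophoresis, quantifies reporter induction. HepG2 cells bearing transiently transfected cis-promoter MRTUs were incubated with test chemical for 24 h; DMSO defined baseline for gain/loss fitting.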

[13] = ATG_EGR_CIS: Attagene CIS-FACTORIAL HepG2 Assay for human Early Growth Response 1 (EGR1) (AID 2282938); settings: HepG2 Attagene CIS-FACTORIAL EGR reporter mRNA; actives raise or lower the signal
Summary of the method: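 Cell-based multiplex transcription assay: HepG2 carrying transfected cis-element reporter units, 24 h chemical treatment. Fluorescence from capillary electrophoresis of RT-PCR products gives mRNA levels; fitting is bidirectional relative to DMSO.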

[14] = ATG_M_19_CIS: Attagene CIS-FACTORIAL HepG2 Assay for M19 Transcription Factor (Internal Marker) (AID 2282939); settings: HepG2 Attagene CIS-FACTORIAL M19 internal marker reporter; actives raise or lower the signal
Summary of the method: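 HepG2 cells transiently transfected with cis-regulated multiplexed reporter units, dosed 24 h. Reporter mRNA quantified by RT-PCR and capillary electrophoresis; internal background marker fitted bidirectionally versus DMSO.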

[15] = ATG_ERE_CIS: Attagene CIS-FACTORIAL HepG2 Assay for Estrogen Response Element (ERE) (AID 2282940); settings: HepG2 ERE cis-reporter, Attagene RNA transcript; actives raise or lower the signal
Summary of the method: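 HepG2 cells transiently transfected with multiplexed cis-element reporter units, measuring endogenous transcription factor activity; ERE reporter mRNA quantified after 24 h exposure by RT-PCR, fluorescent labelling, HpaI digestion and capillary electrophoresis. Bidirectional change versus DMSO.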

[16] = ATG_Ets_CIS: Attagene CIS-FACTORIAL HepG2 Assay for human Erythroblast Transformation Specific (ETS) (AID 2282941); settings: HepG2 ETS cis-reporter transcription, actives raise or lower the signal
Summary of the method: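 HepG2 cells transiently transfected with cis-promoter reporter transcription units were dosed for 24 h; reporter mRNA was measured by RT-PCR, 6-FAM primer extension, HpaI digestion and capillary electrophoresis, with bidirectional fitting against DMSO baseline.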

[17] = molecular target: Hepatocyte nuclear factor 3-beta (Homo sapiens) (UniProt Q9Y261); assay: ATG_FoxA2_CIS: Attagene CIS-FACTORIAL HepG2 Assay for human Forkhead box A2 (FOXA2) (AID 2282942); settings: HepG2 cis-reporter transcription factor activity, 24 h; actives raise or lower the signal
Sequence of Hepatocyte nuclear factor 3-beta (Homo sapiens) (Q9Y261 whole entry, looked up): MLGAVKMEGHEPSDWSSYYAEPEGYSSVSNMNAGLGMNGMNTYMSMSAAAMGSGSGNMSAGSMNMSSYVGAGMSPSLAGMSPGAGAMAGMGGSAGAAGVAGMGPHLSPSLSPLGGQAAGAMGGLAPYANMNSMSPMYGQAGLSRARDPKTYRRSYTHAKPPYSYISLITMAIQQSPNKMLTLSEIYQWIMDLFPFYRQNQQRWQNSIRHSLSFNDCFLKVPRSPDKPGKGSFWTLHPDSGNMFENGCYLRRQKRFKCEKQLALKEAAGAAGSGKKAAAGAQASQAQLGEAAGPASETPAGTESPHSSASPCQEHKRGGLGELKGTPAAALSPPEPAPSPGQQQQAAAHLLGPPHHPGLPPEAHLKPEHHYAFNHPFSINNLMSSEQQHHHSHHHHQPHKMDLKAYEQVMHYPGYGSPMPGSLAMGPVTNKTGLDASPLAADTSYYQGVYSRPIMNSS
Summary of the method: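 In transiently transfected human HepG2 cells, promoter-driven reporter mRNA levels after 24 h chemical exposure are determined via RT-PCR with capillary electrophoresis. DMSO serves as baseline for bidirectional fitting.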

[18] = ATG_FoxO_CIS: Attagene CIS-FACTORIAL HepG2 Assay for human Forkhead box O (FoxO) (AID 2282943); settings: HepG2 Attagene cis-reporter, FoxO element, mRNA; actives raise or lower the signal
Summary of the method: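 24 h chemical exposure, HepG2 with transient cis-MRTU transfection. RNA extraction, oligo(dT) RT, reporter-specific PCR, primer-extension labelling, HpaI digestion, CE fragment analysis; bidirectional fit, DMSO baseline.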

[19] = ATG_GATA_CIS: Attagene CIS-FACTORIAL HepG2 Assay for human GATA Binding Protein (AID 2282944); settings: HepG2 GATA cis-element reporter, Attagene multiplex mRNA; actives raise or lower the signal
Summary of the method: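 HepG2 cells transiently transfected with multiplexed cis-element reporter units measure endogenous GATA activity; after 24 h compound exposure, reporter mRNA quantified by RT-PCR and capillary electrophoresis. Changes fitted in both directions vs DMSO.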

[20] = ATG_GLI_CIS: Attagene CIS-FACTORIAL HepG2 Assay for human Zinc Finger Protein GLI1 (AID 2282945); settings: HepG2, Attagene cis-factorial reporter mRNA, GLI element; actives raise or lower the signal
Summary of the method: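 HepG2 cells transiently transfected with cis-promoter multiplexed reporter units report endogenous transcription factor activity. After 24 h chemical exposure, reporter mRNA was quantified by RT-PCR, 6-FAM labelling, HpaI digestion and capillary electrophoresis, with bidirectional fitting against DMSO.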

Measured: AC50

Cc1cnc(NC(=O)C2=C(O)c3ccccc3S(=O)(=O)N2C)s1
active: [5] 100 µM
inactive: [1] | [2] | [3] | [4] | [6] | [7] | [8] | [9] | [10] | [11] | [12] | [13] | [14] | [15] | [16] | [17] | [18] | [19] | [20]

CCOC(=O)CC(C(C)=O)C(C)=O
inactive: [1] | [2] | [3] | [4] | [5] | [6] | [7] | [8] | [9] | [10] | [11] | [12] | [13] | [14] | [15] | [16] | [17] | [18] | [19] | [20]

CN(C)c1ccc(N=Nc2ccccc2C(=O)O)cc1
active: [3] 137 µM | [4] 29.7 µM | [6] 37.7 µM | [11] 15.6 µM | [13] 47.4 µM | [18] 66.9 µM
inactive: [1] | [2] | [5] | [7] | [8] | [9] | [10] | [12] | [14] | [15] | [16] | [17] | [19] | [20]

O=Nc1ccc(O)cc1
inactive: [1] | [2] | [3] | [4] | [5] | [6] | [7] | [8] | [9] | [10] | [11] | [12] | [13] | [14] | [16] | [17] | [18] | [19] | [20]
active: [15] 56.4 µM

NC(=O)N=NC(N)=O
active: [8] 35 µM
inactive: [1] | [2] | [3] | [4] | [5] | [6] | [7] | [9] | [10] | [11] | [12] | [13] | [14] | [15] | [16] | [17] | [18] | [19] | [20]

CC(C)COC(=O)C=Cc1ccccc1
inactive: [1] | [2] | [3] | [4] | [5] | [7] | [8] | [9] | [10] | [11] | [12] | [13] | [14] | [15] | [16] | [17] | [18] | [20]
active: [6] 139 µM

O=C(C(Cl)Cl)N1CCOC12CCCCC2
inactive: [1] | [2] | [3] | [5] | [7] | [8] | [9] | [10] | [11] | [12] | [14] | [15] | [16] | [17] | [18] | [19] | [20]
active: [4] 12 µM | [6] 69.1 µM | [13] 19.3 µM
